Where “and” joins values, the source holds several entries; their conditions need not be identical. Equal entries are not always repeated. Records with an inconclusive call do not appear. A call without a number means that no potency is given here. Calls of active or inactive are those of the source. Unless noted, the call rests on the fitted dose curve.
Legend:
[1] = Nuclear factor erythroid 2-related factor 2/antioxidant responsive element (Nrf2/ARE) small molecule agonists: qHTS cell viability counter screen in human keratinocytes (AID 1919968; active means well fitted curve in the direction sought with a large enough effect in the repeat runs; an effect the other way counts as inactive or inconclusive; further: nearly all actives have a fitted effect of over 55% in size; further: potency means the concentration at half of the fitted maximal effect)
How it was run: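 Cells of the KeratinoSens line were plated at 1,500 per well and left for 5 h before compound transfer from DMSO stocks. After a 23 h incubation (37 C, 5% CO2), CellTiter-Fluor was added. Signal was taken as fluorescence intensity 1 h later.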

[2] = Nuclear factor erythroid 2-related factor 2/antioxidant responsive element (Nrf2/ARE) small molecule agonists: luciferase reporter gene qHTS assay in human keratinocytes (AID 1919969); further: nearly all actives have a fitted effect of over 35% in size; further: potency means the concentration at half of the fitted maximal effect
[3] = molecular target: Gonadotropin-releasing hormone receptor (Homo sapiens) (UniProt P30968); assay: Human gonadotropin-releasing hormone receptor (GnRHR) small molecule agonists, calcium flux assay in GnRHR-HEK293 cells (AID 1920063); further: nearly all actives have a fitted effect of over 35% in size
Sequence of Gonadotropin-releasing hormone receptor (Homo sapiens) (P30968 whole entry, looked up): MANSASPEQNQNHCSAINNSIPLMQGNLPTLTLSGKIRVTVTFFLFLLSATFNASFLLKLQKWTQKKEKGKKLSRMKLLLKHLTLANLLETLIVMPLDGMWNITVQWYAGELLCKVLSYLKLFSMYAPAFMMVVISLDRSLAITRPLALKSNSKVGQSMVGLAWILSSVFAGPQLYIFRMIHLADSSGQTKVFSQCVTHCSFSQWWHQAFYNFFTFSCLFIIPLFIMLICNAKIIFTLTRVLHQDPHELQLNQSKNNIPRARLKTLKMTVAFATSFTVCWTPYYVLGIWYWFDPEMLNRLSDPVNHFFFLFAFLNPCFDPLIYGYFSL
How it was run: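 Compounds dissolved in DMSO are pin-transferred onto dye-loaded GnRHR-HEK293 cells, which were seeded 18 h before at 37 C/5% CO2. Calcium signal is read as fluorescence intensity at 1 s intervals for 3 min.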

[4] = molecular target: KiSS-1 receptor (Homo sapiens) (UniProt Q969F8); assay: Human kisspeptin (KISS1R) small molecule agonists, calcium flux assay in KISS1R-HEK293 cells (AID 1920064; active means well fitted curve in the direction sought with a large enough effect in the repeat runs; an effect the other way counts as inactive or inconclusive)
Sequence of KiSS-1 receptor (Homo sapiens) (Q969F8 whole entry, looked up): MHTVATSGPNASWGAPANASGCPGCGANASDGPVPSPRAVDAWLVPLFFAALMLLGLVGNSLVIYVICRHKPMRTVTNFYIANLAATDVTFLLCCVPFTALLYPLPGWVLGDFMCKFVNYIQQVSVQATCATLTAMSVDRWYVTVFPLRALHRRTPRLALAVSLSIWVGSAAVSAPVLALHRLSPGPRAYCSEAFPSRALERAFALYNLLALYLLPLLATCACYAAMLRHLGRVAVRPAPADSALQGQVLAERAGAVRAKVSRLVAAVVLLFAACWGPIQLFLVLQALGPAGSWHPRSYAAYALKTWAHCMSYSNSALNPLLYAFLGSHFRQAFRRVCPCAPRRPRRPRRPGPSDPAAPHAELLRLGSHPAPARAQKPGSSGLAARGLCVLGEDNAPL
How it was run: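 Cell line: HEK293, stable human KISS1R. Dye loading 1 h at 37 C after 18 h culture. Read: kinetic fluorescence, 480/540 nm, 3 min at 1 s intervals.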

[5] = G protein-coupled receptor (GPCR) small molecule agonists, calcium flux assay: HEK293 wild type cell line counter screen (AID 1920065)
How it was run: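 Tox21 10K compounds, 15 concentrations each in triplicate, pin-transferred in DMSO onto dye-loaded cells; kinetic read at 480/540 nm for 3 min, 1 s intervals.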

[6] = p53 small molecule agonists, cell-based qHTS assay with human liver microsomes (AID 1963577)
How it was run: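 Cells carrying a p53-responsive bla reporter were rested 5 h (37 C, 5% CO2) before compound transfer. Human liver microsomes plus NADPH, 0.5 mg/mL final apiece, supplied metabolism during the 16 h 37 C exposure.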

[7] = p53 small molecule agonists, cell-based qHTS assay with rat liver microsomes (AID 1963578)
How it was run: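 Fluorescence from a beta-lactamase reporter under a p53 response element was measured after cells had been incubated 16 h at 37 C with test compound and rat liver microsomes plus NADPH (0.5 mg/mL final each).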

[8] = p53 small molecule agonists, cell-based qHTS assay with human liver microsomes: qHTS cell viability counter screen (AID 1963579); further: nearly all actives have a fitted effect of over 45% in size; further: potency means the concentration at half of the fitted maximal effect
How it was run: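 Seed p53RE-bla cells at 4,000 per well; incubate 5 h at 37 C; add compound, human liver microsomes and NADPH; incubate 16 h at 37 C; add CellTiter-Glo; after 30 min at room temperature, read luminescence.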

[9] = p53 small molecule agonists, cell-based qHTS assay with rat liver microsomes: qHTS cell viability counter screen (AID 1963580); further: nearly all actives have a fitted effect of over 45% in size; further: potency means the concentration at half of the fitted maximal effect
How it was run: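 Counter screen for cytotoxicity under metabolic activation: rat liver microsomes and NADPH, 0.5 mg/mL final each, added with compounds to p53RE-bla HCT-116 cells; 16 h at 37 C, then ATP luminescence read.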

[10] = p53 small molecule agonists, cell-based qHTS assay: qHTS cell viability counter screen (AID 1963581); further: nearly all actives have a fitted effect of over 45% in size; further: potency means the concentration at half of the fitted maximal effect
How it was run: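 ATP content measured by luminescence in HCT-116 p53RE-bla cells treated 16 h at 37 C, same wells as the reporter screen.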

[11] = p53 small molecule agonists, cell-based qHTS assay (AID 1963582; active means well fitted activation curve with a large enough effect in the signal ratio in the repeat runs, not every such curve was filed as active; the % refers to the signal ratio)
How it was run: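 16 h compound exposure (37 C) of p53 response element–bla cells, preceded by 5 h recovery at 37 C/5% CO2; read-out via LiveBLAzer B/G FRET substrate, 2 h RT, fluorescence intensity.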

[12] = molecular target: 5-hydroxytryptamine receptor 2A (Homo sapiens) (UniProt P28223); assay: 5-hydroxytryptamine receptor 2A (HTR2A) small molecule agonists, cell-based qHTS assay (AID 1963587); further: nearly all actives have a fitted effect of over 30% in size
Sequence of 5-hydroxytryptamine receptor 2A (Homo sapiens) (P28223 whole entry, looked up): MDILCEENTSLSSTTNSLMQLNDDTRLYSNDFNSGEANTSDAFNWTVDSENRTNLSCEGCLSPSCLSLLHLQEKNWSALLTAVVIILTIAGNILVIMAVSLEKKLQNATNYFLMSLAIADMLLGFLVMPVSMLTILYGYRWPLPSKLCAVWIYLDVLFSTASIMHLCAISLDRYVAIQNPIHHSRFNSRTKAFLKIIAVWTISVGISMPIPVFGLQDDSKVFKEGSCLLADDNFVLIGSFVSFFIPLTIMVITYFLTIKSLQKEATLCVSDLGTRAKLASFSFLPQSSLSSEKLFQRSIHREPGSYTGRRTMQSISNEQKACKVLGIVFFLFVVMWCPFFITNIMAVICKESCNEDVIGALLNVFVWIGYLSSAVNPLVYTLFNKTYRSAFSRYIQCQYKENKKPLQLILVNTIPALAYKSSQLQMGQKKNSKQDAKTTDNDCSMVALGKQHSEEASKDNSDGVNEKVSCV
How it was run: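 HTR2A-CHO cells, plated 18 h at 37 C/5% CO2, dye-loaded 1 h at 37 C; compounds in DMSO added by pin tool (agonist mode). Intracellular calcium flux read as kinetic fluorescence on FDSS over 2 min at 1 s intervals.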

[13] = molecular target: Muscarinic acetylcholine receptor M1 (Homo sapiens) (UniProt P11229); assay: Cholinergic receptor muscarinic 1 (CHRM1) small molecule antagonists, cell-based qHTS assay (AID 1963588); further: nearly all actives have a fitted effect of over 40% in size; further: potency means the concentration at half of the fitted maximal effect
Sequence of Muscarinic acetylcholine receptor M1 (Homo sapiens) (P11229 whole entry, looked up): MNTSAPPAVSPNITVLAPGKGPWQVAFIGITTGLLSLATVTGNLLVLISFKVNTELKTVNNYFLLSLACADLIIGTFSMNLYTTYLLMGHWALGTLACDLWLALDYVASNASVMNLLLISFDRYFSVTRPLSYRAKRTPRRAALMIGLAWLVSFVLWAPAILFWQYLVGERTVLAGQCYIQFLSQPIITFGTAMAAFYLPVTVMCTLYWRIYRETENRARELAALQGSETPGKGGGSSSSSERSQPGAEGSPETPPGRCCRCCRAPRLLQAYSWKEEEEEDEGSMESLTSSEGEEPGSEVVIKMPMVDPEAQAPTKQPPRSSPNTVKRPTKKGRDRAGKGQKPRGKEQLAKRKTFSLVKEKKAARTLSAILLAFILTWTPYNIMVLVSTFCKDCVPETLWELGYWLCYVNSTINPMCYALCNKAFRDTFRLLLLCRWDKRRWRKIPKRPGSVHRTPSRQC
How it was run: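 Compounds were tested at 15 concentrations in three independent runs. Dye-loaded CHRM1-CHO cells were exposed 5 min at room temperature before stimulation by acetylcholine added at 50nM. Intracellular calcium was read kinetically on FDSS for 3 min.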

[14] = molecular target: Muscarinic acetylcholine receptor M1 (Homo sapiens) (UniProt P11229); assay: Cholinergic receptor muscarinic 1 (CHRM1) small molecule agonists, cell-based qHTS assay (AID 1963589); further: nearly all actives have a fitted effect of over 35% in size
How it was run: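 Homogeneous fluorescence calcium flux, agonist mode. Human M1-expressing CHO cells; compound dosed at 15 concentrations, three independent runs; signal sampled every 1 sec.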

[15] = cAMP Responsive Elements (CRE) small molecule agonists, cell-based qHTS assay (AID 1963590)
How it was run: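 HEK 293T cells stably bearing CRE-bla were plated at 2,000 cells per well and rested 18 h. Compounds, positive controls or DMSO were added for 3 h at 37 C. LiveBLAzer B/G substrate was then loaded for 2 h at room temperature.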

[16] = cAMP Responsive Elements (CRE) small molecule antagonists, cell-based qHTS assay (AID 1963591; active means well fitted inhibition curve with a large enough effect in the signal ratio in the repeat runs, not every such curve was filed as active; the % refers to the signal ratio)
How it was run: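 First, CRE-bla HEK293T cells settled 18 h at 37 C. Next, compound and 0.25 uM final NKH477 were applied for 3 h. Last, LiveBLAzer B/G substrate was loaded for 2 h at room temperature.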

[17] = molecular target: Beta-2 adrenergic receptor (Homo sapiens) (UniProt P07550); assay: Adrenergic beta2 receptor (ADRB2) small molecule antagonists, cell-based qHTS assay (AID 1963592); further: series mostly up to about 92 µM; nearly all actives have a fitted effect of over 50% in size
Sequence of Beta-2 adrenergic receptor (Homo sapiens) (P07550 whole entry, looked up): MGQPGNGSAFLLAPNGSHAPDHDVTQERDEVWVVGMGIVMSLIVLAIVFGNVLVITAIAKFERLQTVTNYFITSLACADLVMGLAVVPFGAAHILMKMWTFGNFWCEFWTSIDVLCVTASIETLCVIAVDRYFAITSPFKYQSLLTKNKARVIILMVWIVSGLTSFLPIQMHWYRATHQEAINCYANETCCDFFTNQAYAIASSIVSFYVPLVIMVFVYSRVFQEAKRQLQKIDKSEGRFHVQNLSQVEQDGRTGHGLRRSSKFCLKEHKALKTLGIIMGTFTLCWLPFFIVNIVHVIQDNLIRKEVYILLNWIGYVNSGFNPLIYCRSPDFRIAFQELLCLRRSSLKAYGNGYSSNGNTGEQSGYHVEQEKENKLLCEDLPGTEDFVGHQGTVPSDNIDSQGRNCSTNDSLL
How it was run: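 Assay format: CHO-ADRB2 cells, 18-20hr seeding at 37C/5% CO2, then compound plus 1nM isoproterenol agonist mix for 0.5hr RT. Homogeneous time-resolved fluorescence cAMP detection after 1hr, expressed as 665/615 nm ratio.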

[18] = molecular target: D(2) dopamine receptor (Homo sapiens) (UniProt P14416); assay: Dopamine D2 receptor (DRD2) small molecule agonists, cell-based qHTS assay (AID 1963594); further: nearly all actives have a fitted effect of over 35% in size
Sequence of D(2) dopamine receptor (Homo sapiens) (P14416 whole entry, looked up): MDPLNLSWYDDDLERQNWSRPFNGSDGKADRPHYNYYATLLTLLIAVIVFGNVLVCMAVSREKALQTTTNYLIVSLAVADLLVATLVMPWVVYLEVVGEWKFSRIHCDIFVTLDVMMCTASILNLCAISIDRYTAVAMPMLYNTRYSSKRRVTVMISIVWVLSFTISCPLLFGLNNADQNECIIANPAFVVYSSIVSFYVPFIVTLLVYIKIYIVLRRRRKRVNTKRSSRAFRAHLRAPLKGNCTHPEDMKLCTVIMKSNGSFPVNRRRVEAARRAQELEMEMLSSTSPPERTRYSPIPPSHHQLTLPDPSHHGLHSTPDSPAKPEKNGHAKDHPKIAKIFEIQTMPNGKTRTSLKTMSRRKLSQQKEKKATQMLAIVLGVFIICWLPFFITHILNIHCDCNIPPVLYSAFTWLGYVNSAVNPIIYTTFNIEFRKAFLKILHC
How it was run: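 HEK293 cells stably expressing DRD2 were cultured 24 h at 37 C, then given Ro20-1724 (0.1 mM final) and compounds for 10 min at room temperature. NKH477 (200nM) was then added for 30 min. cAMP was read by HTRF.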

[19] = molecular target: D(2) dopamine receptor (Homo sapiens) (UniProt P14416); assay: Dopamine D2 receptor (DRD2) small molecule antagonists, cell-based qHTS assay (AID 1963595; active means well fitted inhibition curve with a large enough effect in the signal ratio in the repeat runs, with a control signal flat; the % refers to the signal ratio)
How it was run: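 HEK293 cells stably expressing DRD2 were preincubated with 0.1 mM Ro20-1724, then with compound for 10 min at room temperature. Cells were stimulated with 200 nM NKH477 plus 12 nM quinpirole for 30 min, and cAMP was read by HTRF.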

[20] = molecular target: 5-hydroxytryptamine receptor 2A (Homo sapiens) (UniProt P28223); assay: 5-hydroxytryptamine receptor 2A (HTR2A) small molecule antagonists, cell-based qHTS assay (AID 1963586); further: nearly all actives have a fitted effect of over 45% in size; further: potency means the concentration at half of the fitted maximal effect
How it was run: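 CHO cells stably expressing human HTR2A were plated for 18 h at 37 C, then loaded with calcium dye for 1 h. Compounds were preincubated 5 min at room temperature before DOI (4 nM solution) was added. Kinetic fluorescence was read for 3 min.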

| SMILES | Potency [1] | Potency [2] | Potency [3] | Potency [4] | Potency [5] | Potency [6] | Potency [7] | Potency [8] | Potency [9] | Potency [10] | Potency [11] | Potency [12] | Potency [13] | Potency [14] | Potency [15] | Potency [16] | Potency [17] | Potency [18] | Potency [19] | Potency [20] |
| --- | --- | --- | --- | --- | --- | --- | --- | --- | --- | --- | --- | --- | --- | --- | --- | --- | --- | --- | --- | --- |
| Nc1cc(C(Cl)=C(Cl)Cl)c(S(N)(=O)=O)cc1S(N)(=O)=O | inactive | inactive | inactive | inactive | inactive | inactive | inactive | inactive | inactive | inactive | inactive | inactive | inactive | inactive | inactive | inactive | inactive | inactive | inactive | – |
| CC/C=C\CCOC(=O)C(C)C | inactive | inactive | inactive | inactive | inactive | inactive | inactive | inactive | inactive | inactive | – | inactive | inactive | inactive | inactive | inactive | – | inactive | inactive | inactive |
| CCCCCCCCCC/C=C/C#N | inactive | inactive | inactive | inactive | inactive | inactive | inactive | inactive | inactive | inactive | – | inactive | inactive | inactive | inactive | inactive | inactive | inactive | – | inactive |
| N#[N+]c1ccc2c(S(=O)(=O)[O-])cccc2c1O | inactive | inactive | inactive | inactive | inactive | inactive | inactive | inactive | inactive | inactive | – | inactive | inactive | inactive | inactive | inactive | inactive | inactive | inactive | inactive |
| CC(C)=O | inactive | inactive | inactive | inactive | inactive | inactive | inactive | inactive | inactive | inactive | – | inactive | inactive | inactive | inactive | inactive | inactive | inactive | inactive | inactive |
| CCCOC(C(=O)OC1CCN(C)CC1)(c1ccccc1)c1ccccc1 | inactive | 10.6 µM (active) | inactive | inactive | inactive | inactive | inactive | inactive | inactive | inactive | – | inactive | 0.729 µM (active) | inactive | inactive | inactive | inactive | inactive | inactive | inactive |
| CCCCCCCCCCCCCCC(=O)NC(CO)CCCCCCCCCCCCCC (stereo unspecified) | inactive | inactive | inactive | inactive | inactive | inactive | inactive | inactive | inactive | inactive | – | inactive | inactive | inactive | inactive | inactive | inactive | inactive | inactive | inactive |
| O=CC1CC1 | inactive | inactive | inactive | inactive | inactive | inactive | inactive | inactive | inactive | inactive | – | inactive | inactive | inactive | inactive | inactive | inactive | – | inactive | inactive |
| O=C(O)c1cccc(C(F)(F)F)c1 | inactive | inactive | inactive | inactive | inactive | inactive | inactive | inactive | inactive | inactive | – | inactive | – | inactive | inactive | inactive | inactive | inactive | inactive | inactive |
| CC1=C(CC(=O)O)c2cc(F)ccc2/C1=C\c1ccc(S(C)=O)cc1 (stereo unspecified) | inactive | inactive | inactive | inactive | inactive | inactive | inactive | inactive | inactive | inactive | – | – | – | – | – | – | inactive | inactive | inactive | – |
| CC(=O)O[C@@H]1CC2C3CCc4cc(OC(=O)c5ccccc5)ccc4C3CCC2(C)[C@H]1OC(C)=O (stereo partly specified) | inactive | inactive | inactive | inactive | inactive | inactive | inactive | inactive | inactive | inactive | – | – | – | inactive | inactive | inactive | inactive | inactive | inactive | inactive |
| O=C(O)/C=C/c1ccccc1 | inactive | inactive | inactive | inactive | inactive | inactive | inactive | inactive | inactive | inactive | – | inactive | inactive | inactive | inactive | inactive | inactive | inactive | inactive | inactive |
| CCOc1ncc(F)c(=O)[nH]1 | inactive | inactive | inactive | inactive | inactive | inactive | inactive | inactive | inactive | inactive | – | inactive | inactive | inactive | inactive | inactive | inactive | inactive | inactive | inactive |
| CCCCC(CC)COC(=O)c1ccc(O)cc1 (stereo unspecified) | 27.2 µM (active) and 30.6 µM (active) | inactive | inactive | inactive | inactive | inactive | inactive | 40.8 µM (active) | 45.8 µM (active) | 40.6 µM (active) | – | inactive | – | inactive | – | – | inactive | inactive | inactive | 37.5 µM (active) |
